Test results from the supplement of paper PMC8728848.
Shown is part of a subset that was picked to be rich in the strongest signals.

Assays:
Assay in all cases: glycan array binding signal (z-score within array); higher = stronger binding
Details in all cases: glycan notation: IUPAC condensed, linker removed
[1] = target: Fuc(a1-2)Gal(b1-3)GalNAc(b1-3)Gal(a1-4)Gal(b1-4)Glc
In short: (§1)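 Arrays were curated from the Consortium for Functional Glycomics database, 3228 in total, and kept only where the protein sequence was available. Binding is expressed as a within-array Z-score. This score was averaged across arrays of the same protein sequence at different concentrations or buffers and across linkers, and negative values can be read as non-binding.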

[2] = target: Fuc(a1-2)Gal(b1-3)[Fuc(a1-4)]GlcNAc(b1-2)Man(a1-3)[Fuc(a1-2)Gal(b1-3)[Fuc(a1-4)]GlcNAc(b1-2)Man(a1-6)]Man(b1-4)GlcNAc(b1-4)[Fuc(a1-6)]GlcNAc(b1-4)[Fuc(a1-6)]GlcNAc
In short: as §1

[3] = target: Fuc(a1-2)Gal(b1-4)GlcNAc(b1-3)[Fuc(a1-3)[Gal(b1-4)]GlcNAc(b1-6)]Gal(b1-4)Glc
In short: as §1

[4] = target: Fuc(a1-2)Gal(b1-4)GlcNAc(b1-6)GalNAc
In short: as §1

[5] = target: Fuc(a1-2)Gal(b1-4)[Fuc(a1-3)]GlcNAc
In short: as §1

[6] = target: Fuc(a1-2)Gal(b1-4)[Fuc(a1-3)]GlcNAc(b1-3)Gal(b1-4)[Fuc(a1-3)]GlcNAc(b1-3)Gal(b1-4)[Fuc(a1-3)]GlcNAc
In short: as §1

[7] = target: Fuc(a1-2)[Gal(a1-3)]Gal(b1-3)GalNAc(b1-3)Gal(a1-4)Gal(b1-4)Glc
In short: as §1

[8] = target: Fuc(a1-2)[Gal(a1-3)]Gal(b1-3)GlcNAc(b1-2)Man(a1-3)[Fuc(a1-2)[Gal(a1-3)]Gal(b1-3)GlcNAc(b1-2)Man(a1-6)]Man(b1-4)GlcNAc(b1-4)GlcNAc
In short: as §1

[9] = target: Fuc(a1-2)[GalNAc(a1-3)]Gal(b1-4)Glc
In short: as §1

[10] = target: Fuc(a1-2)[GalNAc(a1-3)]Gal(b1-4)GlcNAc
In short: as §1

[11] = target: Fuc(a1-3)[Gal(b1-4)]GlcNAc(b1-3)Gal(b1-4)[Fuc(a1-3)]GlcNAc
In short: as §1

[12] = target: Fuc(a1-3)[Gal(b1-4)]GlcNAc(b1-4)Gal(b1-4)[Fuc(a1-3)]GlcNAc(b1-4)Gal(b1-4)[Fuc(a1-3)]GlcNAc
In short: as §1

[13] = target: Fuc(a1-3)[Gal(b1-4)]GlcNAc(b1-6)[Gal(b1-3)GlcNAc(b1-3)]Gal(b1-4)Glc
In short: as §1

[14] = target: Fuc(a1-3)[Gal(b1-4)]GlcNAc(b1-6)[Neu5Ac(a2-3)Gal(b1-3)]GalNAc
In short: as §1

[15] = target: Gal(a1-3)Gal(b1-3)GlcNAc(b1-2)Man
In short: as §1

[16] = target: Gal(a1-3)Gal(b1-3)GlcNAc(b1-3)GalNAc
In short: as §1

[17] = target: Gal(a1-3)Gal(b1-4)[Fuc(a1-3)]GlcNAc
In short: as §1

[18] = target: Gal(a1-4)Gal(b1-3)GlcNAc(b1-2)Man(a1-3)[Gal(a1-4)Gal(b1-3)GlcNAc(b1-2)Man(a1-6)]Man(b1-4)GlcNAc(b1-4)GlcNAc
In short: as §1

Gal(b1-2)Gal = target: Gal(b1-2)Gal
In short: as §1

[19] = target: Gal(b1-3)GlcNAc(b1-3)GalNAc
In short: as §1

[20] = target: Gal(b1-3)GlcNAc(b1-6)GalNAc
In short: as §1

[21] = target: Gal(b1-3)[Fuc(a1-4)]GlcNAc
In short: as §1

[22] = target: Gal(b1-3)[Neu5Ac(a2-6)]GlcNAc(b1-6)Gal(b1-4)Glc
In short: as §1

[23] = target: Gal(b1-4)GalNAc(a1-3)[Fuc(a1-2)]Gal(b1-4)GlcNAc
In short: as §1

[24] = target: Gal(b1-4)GlcNAc(b1-2)Man(a1-3)[GlcNAc(b1-2)Man(a1-6)]Man(b1-4)GlcNAc(b1-4)GlcNAc
In short: as §1

[25] = target: Gal(b1-4)GlcNAc(b1-2)Man(a1-6)[Man(a1-3)]Man(b1-4)GlcNAc(b1-4)GlcNAc
In short: as §1

[26] = target: Gal(b1-4)GlcNAc(b1-2)[Gal(b1-4)GlcNAc(b1-6)]Man(a1-6)[Gal(b1-4)GlcNAc(b1-2)Man(a1-3)]Man(b1-4)GlcNAc(b1-4)GlcNAc
In short: as §1

[27] = target: Gal(b1-4)GlcNAc(b1-3)Gal(b1-4)GlcNAc(b1-2)Man(a1-3)[Gal(b1-4)GlcNAc(b1-3)Gal(b1-4)GlcNAc(b1-2)Man(a1-6)]Man(b1-4)GlcNAc(b1-4)[Fuc(a1-6)]GlcNAc
In short: as §1

[28] = target: Gal(b1-4)GlcNAc(b1-3)Gal(b1-4)GlcNAc(b1-6)[Gal(b1-3)]GalNAc
In short: as §1

GalNAc(b1-3)GlcNAc = target: GalNAc(b1-3)GlcNAc
In short: as §1

GalNAc3S(b1-4)GlcNAc3S = target: GalNAc3S(b1-4)GlcNAc3S
In short: as §1

[29] = target: GlcNAc(b1-2)Gal(b1-3)GalNAc
In short: as §1

[30] = target: GlcNAc(b1-2)Man(a1-3)[GlcNAc(b1-2)Man(a1-6)]Man(b1-4)GlcNAc(b1-4)GlcNAc
In short: as §1

[31] = target: GlcNAc(b1-2)[GlcNAc(b1-4)]Man(a1-3)[GlcNAc(b1-2)Man(a1-6)]Man(b1-4)GlcNAc(b1-4)GlcNAc
In short: as §1

[32] = target: GlcNAc(b1-3)Gal(b1-4)GlcNAc
In short: as §1

[33] = target: GlcNAc(b1-3)Gal(b1-4)GlcNAc(b1-3)Gal(b1-4)GlcNAc(b1-2)Man(a1-3)[GlcNAc(b1-3)Gal(b1-4)GlcNAc(b1-3)Gal(b1-4)GlcNAc(b1-2)Man(a1-6)]Man(b1-4)GlcNAc(b1-4)GlcNAc
In short: as §1

[34] = target: GlcNAc(b1-3)Gal(b1-4)GlcNAc(b1-6)[GlcNAc(b1-3)Gal(b1-3)]GalNAc
In short: as §1

Kdn(a2-3)Gal(b1-3)GalNAc = target: Kdn(a2-3)Gal(b1-3)GalNAc
In short: as §1

Kdn(a2-3)Gal(b1-3)GlcNAc = target: Kdn(a2-3)Gal(b1-3)GlcNAc
In short: as §1

[35] = target: Man(a1-2)Man(a1-3)[Man(a1-6)]Man(a1-6)[Man(a1-2)Man(a1-3)]Man(b1-4)GlcNAc(b1-4)GlcNAc
In short: as §1

[36] = target: Man(a1-2)Man(a1-6)[Man(a1-3)]Man(a1-6)[Man(a1-2)Man(a1-2)Man(a1-3)]Man(b1-4)GlcNAc(b1-4)GlcNAc
In short: as §1

[37] = target: Man(a1-3)[Man(a1-6)]Man(a1-6)[Man(a1-2)Man(a1-3)]Man(b1-4)GlcNAc(b1-4)GlcNAc
In short: as §1

[38] = target: Man(a1-3)[Man(a1-6)]Man(a1-6)[Man(a1-3)]Man(b1-4)GlcNAc(b1-4)GlcNAc
In short: as §1

[39] = target: Man(a1-3)[Man(a1-6)]Man(b1-4)GlcNAc(b1-4)GlcNAc
In short: as §1

[40] = target: Man(a1-3)[Man(a1-6)]Man(b1-4)GlcNAc(b1-4)[Fuc(a1-6)]GlcNAc
In short: as §1

[41] = target: Neu5Ac(a2-3)Gal(b1-3)GlcNAc(b1-2)Man
In short: as §1

[42] = target: Neu5Ac(a2-3)Gal(b1-3)GlcNAc(b1-3)GalNAc
In short: as §1

[43] = target: Neu5Ac(a2-3)Gal(b1-3)GlcNAc(b1-4)Gal(b1-4)Glc
In short: as §1

[44] = target: Neu5Ac(a2-3)Gal(b1-4)GlcNAc(b1-3)Gal
In short: as §1

[45] = target: Neu5Ac(a2-3)Gal(b1-4)[Fuc(a1-3)]GlcNAc(b1-3)Gal
In short: as §1

[46] = target: Neu5Ac(a2-3)Gal(b1-4)[Fuc(a1-3)]GlcNAc(b1-3)GalNAc
In short: as §1

[47] = target: Neu5Ac(a2-3)[GalNAc(b1-4)]Gal(b1-4)GlcNAc
In short: as §1

Neu5Ac(a2-6)Gal(b1-4)Glc = target: Neu5Ac(a2-6)Gal(b1-4)Glc
In short: as §1

[48] = target: Neu5Ac(a2-6)Gal(b1-4)GlcNAc(b1-2)Man(a1-6)[Man(a1-3)]Man(b1-4)GlcNAc(b1-4)GlcNAc
In short: as §1

[49] = target: Neu5Ac(a2-8)Neu5Ac(a2-3)Gal(b1-3)GalNAc(b1-4)[Neu5Ac(a2-3)]Gal(b1-4)Glc
In short: as §1

B1: OrysaEULS2 (Oryza sativa) (protein)
chain: MVYCRANPNYAMTARNGAVVLAPANPKDEYQHWIKDMRWSTSIKDEEGYPAFALVNKATGQAIKHSLGQSHPVRLVPYNPEVMDESVLWTESRDVGNGFRCIRMVNNIYLNFDAFHGDKYHGGVRDGTDIVLWKWCEGDNQRWKIQPYYILEQKLISEEDLNSAVDHHHHHH
glycan array binding signal (z-score) [1]: -0.184 | glycan array binding signal (z-score) [2]: -0.187 | glycan array binding signal (z-score) [3]: -0.276 | glycan array binding signal (z-score) [4]: -0.163 | glycan array binding signal (z-score) [5]: -0.191 | glycan array binding signal (z-score) [6]: -0.194 | glycan array binding signal (z-score) [7]: -0.248 | glycan array binding signal (z-score) [8]: -0.081 | glycan array binding signal (z-score) [9]: -0.205 | glycan array binding signal (z-score) [10]: -0.2 | glycan array binding signal (z-score) [11]: -0.27 | glycan array binding signal (z-score) [12]: -0.163 | glycan array binding signal (z-score) [13]: -0.183 | glycan array binding signal (z-score) [14]: -0.16 | glycan array binding signal (z-score) [15]: -0.28 | glycan array binding signal (z-score) [16]: -0.176 | glycan array binding signal (z-score) [17]: -0.216 | glycan array binding signal (z-score) [18]: 2.38 | glycan array binding signal (z-score) (Gal(b1-2)Gal): -0.142 | glycan array binding signal (z-score) [19]: -0.179 | glycan array binding signal (z-score) [20]: -0.218 | glycan array binding signal (z-score) [21]: -0.191 | glycan array binding signal (z-score) [22]: -0.179 | glycan array binding signal (z-score) [23]: -0.199 | glycan array binding signal (z-score) [24]: 1.37 | glycan array binding signal (z-score) [25]: 5.65 | glycan array binding signal (z-score) [26]: 1.53 | glycan array binding signal (z-score) [27]: 0.18 | glycan array binding signal (z-score) [28]: -0.172 | glycan array binding signal (z-score) (GalNAc(b1-3)GlcNAc): -0.242 | glycan array binding signal (z-score) (GalNAc3S(b1-4)GlcNAc3S): -0.189 | glycan array binding signal (z-score) [29]: -0.206 | glycan array binding signal (z-score) [30]: 3.13 | glycan array binding signal (z-score) [31]: -0.179 | glycan array binding signal (z-score) [32]: -0.186 | glycan array binding signal (z-score) [33]: 0.555 | glycan array binding signal (z-score) [34]: -0.224 | glycan array binding signal (z-score) (Kdn(a2-3)Gal(b1-3)GalNAc): -0.167 | glycan array binding signal (z-score) (Kdn(a2-3)Gal(b1-3)GlcNAc): -0.204 | glycan array binding signal (z-score) [35]: 1.35 | glycan array binding signal (z-score) [36]: 1.51 | glycan array binding signal (z-score) [37]: 4.8 | glycan array binding signal (z-score) [38]: 4.45 | glycan array binding signal (z-score) [39]: 12.5 | glycan array binding signal (z-score) [40]: 1.44 | glycan array binding signal (z-score) [41]: -0.31 | glycan array binding signal (z-score) [42]: -0.195 | glycan array binding signal (z-score) [43]: -0.24 | glycan array binding signal (z-score) [44]: -0.196 | glycan array binding signal (z-score) [45]: -0.179 | glycan array binding signal (z-score) [46]: -0.145 | glycan array binding signal (z-score) [47]: -0.207 | glycan array binding signal (z-score) (Neu5Ac(a2-6)Gal(b1-4)Glc): -0.21 | glycan array binding signal (z-score) [48]: 3.61 | glycan array binding signal (z-score) [49]: -0.153
